Experimental data published in PubChem BioAssay.
For some assays here: Measured potencies and affinities stand elsewhere. Activity calls are given as the source filed them. Unless noted, the rule behind the calls is not given here.

How the values were obtained:
[1] = antimalarial activity against Dd2 strain (AID 2302;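 active = growth inhibition above 50% at the single 2 µM test dose, taken to imply half-maximal potency below 2 µM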;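 note: 0% = DMSO untreated growth and 100% = chloroquine plus artemisinin killed control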); details: P. falciparum Dd2 in RBCs, LDH growth readout, 72 h; at 2 µM; hits give high values
[2] = human hepatoma cell viability loss – ATP luminescence, cytotoxicity control for P. falciparum antimalarial project, primary screen (AID 2303;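 active = inhibition above 50%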;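 note: 0% = DMSO wells and 100% = digitonin-killed cells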); details: HepG2 viability, 24-48 h, at 10 µM, hits give high values
[3] = biological target: L-lactate dehydrogenase (Plasmodium falciparum (isolate CDC / Honduras)) (UniProt Q27743); experiment: PfLDH activity inhibition – cell lysate, 3D7 strain, counter-screen for P. falciparum growth inhibition project (AID 2304);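 note: 0% = vehicle and 100% = reference inhibitor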; details: P. falciparum 3D7 crude extract, LDH APAD/NBT absorbance; at 2 µM; hits give high values
[4] = inhibition of 3D7 malaria parasite growth – strain 3D7 (AID 2306);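 note: 0% = DMSO wells and 100% = chloroquine plus artemisinin control wells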; details: P. falciparum 3D7 erythrocytic growth, LDH absorbance, 72 h; at 2 µM; hits give high values
[5] = biological target: Calcium-dependent protein kinase 1 (Plasmodium falciparum (isolate 3D7)) (UniProt P62344); experiment: PfCDPK1 kinase inhibitors, biochemical, TCAMS library (AID 1159585; cut-off not given, nearly all actives have IC50 up to about 0.98 µM;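 note: inhibitors leave more ATP so luminescence rises with inhibition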); details: recombinant PfCDPK1, Kinase-Glo ATP depletion luminescence
[6] = biological target: Plasmodium falciparum protein kinase 6 (PK6, PF3D7_1337100) (UniProt Q8IDW1); experiment: PfPK6 kinase inhibitors, biochemical, TCAMS library (AID 1159586); details: recombinant PfPK6, Kinase-Glo ATP depletion luminescence
[7] = biological target: Protein kinase 7 (PK7), Plasmodium falciparum 3D7 (PF3D7_0213400) (UniProt Q7YTF7); experiment: inhibition of Plasmodium PK7 catalytic activity – biochemical, TCAMS antimalarial set, Kinase-Glo luminescence (AID 1159587); details: recombinant PfPK7, Kinase-Glo ATP depletion luminescence
[8] = biological target: Calcium-dependent protein kinase 4 (Plasmodium falciparum (isolate 3D7)) (UniProt Q8IBS5); experiment: PfCDPK4 kinase inhibitors, biochemical, TCAMS library (AID 1159588; cut-off not given, nearly all actives have IC50 up to about 0.91 µM); details: recombinant PfCDPK4, Kinase-Glo ATP depletion luminescence
Chain of Calcium-dependent protein kinase 4 (Plasmodium falciparum (isolate 3D7)) (Q8IBS5 whole entry, looked up): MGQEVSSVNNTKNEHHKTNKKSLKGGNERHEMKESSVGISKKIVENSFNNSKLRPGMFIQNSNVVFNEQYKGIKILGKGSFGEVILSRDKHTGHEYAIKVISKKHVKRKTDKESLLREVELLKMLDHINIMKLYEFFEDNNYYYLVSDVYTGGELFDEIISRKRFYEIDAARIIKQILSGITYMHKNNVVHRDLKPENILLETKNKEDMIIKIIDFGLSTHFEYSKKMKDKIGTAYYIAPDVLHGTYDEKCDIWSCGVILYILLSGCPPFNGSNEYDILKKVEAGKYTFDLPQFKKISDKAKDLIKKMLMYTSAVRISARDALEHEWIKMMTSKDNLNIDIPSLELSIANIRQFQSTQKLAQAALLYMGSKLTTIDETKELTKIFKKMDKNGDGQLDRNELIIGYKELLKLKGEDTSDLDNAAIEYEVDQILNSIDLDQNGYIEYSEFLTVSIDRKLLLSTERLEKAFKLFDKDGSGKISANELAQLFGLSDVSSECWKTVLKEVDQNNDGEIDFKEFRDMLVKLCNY

Chain of L-lactate dehydrogenase (Plasmodium falciparum (isolate CDC / Honduras)) (Q27743 whole entry, looked up): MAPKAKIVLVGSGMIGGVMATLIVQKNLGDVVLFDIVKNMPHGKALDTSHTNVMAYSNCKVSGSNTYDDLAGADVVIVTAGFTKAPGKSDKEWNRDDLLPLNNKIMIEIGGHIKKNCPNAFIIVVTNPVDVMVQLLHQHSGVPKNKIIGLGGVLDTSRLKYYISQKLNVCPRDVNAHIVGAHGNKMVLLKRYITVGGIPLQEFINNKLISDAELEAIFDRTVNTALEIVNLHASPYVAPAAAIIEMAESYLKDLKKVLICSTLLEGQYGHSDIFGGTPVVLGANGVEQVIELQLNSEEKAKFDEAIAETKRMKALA
Chain of Protein kinase 7 (PK7), Plasmodium falciparum 3D7 (PF3D7_0213400) (Q7YTF7 1-343): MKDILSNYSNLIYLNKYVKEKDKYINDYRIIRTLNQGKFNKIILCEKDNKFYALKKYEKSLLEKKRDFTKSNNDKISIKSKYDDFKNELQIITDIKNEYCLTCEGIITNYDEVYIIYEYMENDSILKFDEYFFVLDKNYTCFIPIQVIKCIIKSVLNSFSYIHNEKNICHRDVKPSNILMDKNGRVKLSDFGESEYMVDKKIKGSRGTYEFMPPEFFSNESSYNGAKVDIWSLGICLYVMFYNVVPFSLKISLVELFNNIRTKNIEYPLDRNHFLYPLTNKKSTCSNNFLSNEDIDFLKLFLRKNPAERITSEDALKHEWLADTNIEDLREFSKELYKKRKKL
Chain of Plasmodium falciparum protein kinase 6 (PK6, PF3D7_1337100) (Q8IDW1 1-305): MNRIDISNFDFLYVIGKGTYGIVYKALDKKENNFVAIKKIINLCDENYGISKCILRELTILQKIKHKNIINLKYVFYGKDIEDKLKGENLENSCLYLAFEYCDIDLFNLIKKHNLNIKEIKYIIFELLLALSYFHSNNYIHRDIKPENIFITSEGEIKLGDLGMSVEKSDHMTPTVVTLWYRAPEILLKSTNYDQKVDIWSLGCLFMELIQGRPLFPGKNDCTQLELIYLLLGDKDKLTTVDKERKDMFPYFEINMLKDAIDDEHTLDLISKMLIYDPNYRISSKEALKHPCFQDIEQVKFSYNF
Chain of Calcium-dependent protein kinase 1 (Plasmodium falciparum (isolate 3D7)) (P62344 whole entry, looked up): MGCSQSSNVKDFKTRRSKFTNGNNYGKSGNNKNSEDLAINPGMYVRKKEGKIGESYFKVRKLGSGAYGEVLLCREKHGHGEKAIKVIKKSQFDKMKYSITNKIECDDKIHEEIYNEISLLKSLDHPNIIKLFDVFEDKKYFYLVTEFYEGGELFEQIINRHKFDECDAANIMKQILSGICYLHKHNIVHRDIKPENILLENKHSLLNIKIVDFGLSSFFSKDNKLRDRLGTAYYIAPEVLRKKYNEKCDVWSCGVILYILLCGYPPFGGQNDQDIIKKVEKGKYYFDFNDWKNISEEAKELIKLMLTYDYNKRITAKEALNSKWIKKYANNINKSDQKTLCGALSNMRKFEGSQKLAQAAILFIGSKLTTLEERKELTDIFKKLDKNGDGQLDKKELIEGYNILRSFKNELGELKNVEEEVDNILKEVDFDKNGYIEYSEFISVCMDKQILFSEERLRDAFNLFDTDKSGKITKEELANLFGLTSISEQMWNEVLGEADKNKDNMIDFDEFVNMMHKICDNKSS

Row | Structure (SMILES) | growth inhibition [1] | inhibition [2] | inhibition [3] | growth inhibition [4] | outcome [5] | outcome [6] | outcome [7] | outcome [8]
1 | CCN(CCCN1CCCCC1)c1cc(C)nc(Nc2ccc(C)cc2Cl)n1 | 25% (inactive) | 44% (inactive) | 1% (inactive) | 93% (active) | inactive | inactive | inactive | inactive
2 | O=C(Nc1cccc(-c2nn3ccccc3c2-c2ccnc(Nc3cccc(F)c3)n2)c1)c1c(F)ccc(F)c1F | 73% (active) | 33% (inactive) | -1% (inactive) | 96% (active) | inactive | inactive | inactive | inactive
3 | O=C(Nc1ccc(Cl)cc1)c1cc(Cl)ccc1NC(=O)C1(c2ccc(Cl)cc2)CCCC1 | 29% (inactive) | 13% (inactive) | -4% (inactive) | 85% (active) | inactive | inactive | inactive | inactive
4 | COc1ccc2nccc([C@@H](O)CN3CCC(NC(=O)/C=C/c4ccc(F)c5ccccc45)CC3)c2c1 | 75% (active) | 37% (inactive) | 0% (inactive) | 100% (active) | inactive | inactive | inactive | inactive
